Test results reported in PubChem BioAssay AID1159580 (chemical genetic matrix, 2015).
Where “and” joins values, the source holds several entries; their conditions need not be identical. Equal entries are not always repeated. Among all 5,500 compounds or so, about 2,000 (36%) were called active. Roughly 18% stayed inconclusive and do not appear here. No stated cut-off is given here; in the data, active means normalized growth mostly below about 0.91 (no sharp cut-off); inconclusive means no clear call, values can overlap the other calls; inactive means mostly above about 0.92. The list shows a part of the results.

Test: chemical genetic growth profiling, strain panel (AID 1159580);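 further: tested at 20 µM; growth read once vehicle control cultures reached saturation at 30 °C; 1 = growth at the plate median or of vehicle wells; lower values mean less growth of the strain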
Conditions: S. cerevisiae deletion strains, growth OD

Measured: normalized growth

NCCSSCCN
inactive: locus YAL013W, strain DEP1, active compounds read low 1.01 | locus YAL021C, strain ccr4, active compounds read low 0.998 | locus YAL026C, strain drs2, active compounds read low 0.999 | locus YAL030W, strain snc1, active compounds read low 0.994 | locus YAL040C, strain CLN3, active compounds read low 1.02 | locus YBL061C, strain skt5, active compounds read low 0.997 | locus YBR009C, strain hhf1, active compounds read low 0.992 | locus YBR021W, strain FUR4, active compounds read low 1.01 | locus YBR023C, strain chs3, active compounds read low 0.991 | locus YBR171W, strain sec66, active compounds read low 0.988 | locus YBR229C, strain ROT2, active compounds read low 1 | locus YBR231C, strain swc5, active compounds read low 0.994 | locus YBR279W, strain paf1, active compounds read low 0.996 | locus YCL011C, strain gbp2, active compounds read low 1 | locus YCL016C, strain dcc1, active compounds read low 1 | locus YCL029C, strain bik1, active compounds read low 1.03 | locus YCL061C, strain MRC1 (second series), active compounds read low 1 | locus YCL069W, strain vba3, active compounds read low 0.997 | locus YCR088W, strain abp1, active compounds read low 0.991 | locus YDL005C, strain med2, active compounds read low 0.988 | locus YDL035C, strain GPR1, active compounds read low 1.01 | locus YDL040C, strain nat1, active compounds read low 0.996 | locus YDL074C, strain BRE1, active compounds read low 1.03 | locus YDL101C, strain DUN1, active compounds read low 1.03 | locus YDL134C, strain PPH21, active compounds read low 1.01 | locus YDL185W, strain tfp1, active compounds read low 1 | locus YDL192W, strain arf1, active compounds read low 1 | locus YDR001C, strain nth1, active compounds read low 0.992 | locus YDR069C, strain doa4, active compounds read low 0.983 | locus YDR101C, strain arx1, active compounds read low 1.01 | locus YDR137W, strain rgp1, active compounds read low 1.03 | locus YDR150W, strain NUM1, active compounds read low 1.01 | locus YDR159W, strain sac3, active compounds read low 1.01 | locus YDR162C, strain NBP2, active compounds read low 1.01 | locus YDR195W, strain ref2 0.975 | locus YDR297W, strain sur2, active compounds read low 1 | locus YDR318W, strain mcm21, active compounds read low 1.01 | locus YDR334W, strain swr1, active compounds read low 0.996 | locus YDR335W, strain msn5, active compounds read low 0.991 | locus YDR388W, active compounds read low 1.01 | locus YDR392W, strain spt3, active compounds read low 1.01 | locus YDR502C, strain sam2, active compounds read low 0.996 | locus YEL003W, strain gim4, active compounds read low 0.994 | locus YEL037C, strain rad23, active compounds read low 1 | locus YEL061C, strain CIN8 (second series), active compounds read low 0.989 | locus YEL061C, strain CIN8, active compounds read low 1 | locus YER002W, strain NOP16, active compounds read low 1.02 | locus YER015W, strain faa2, active compounds read low 1 | locus YER016W, strain bim1, active compounds read low 0.992 | locus YER110C, active compounds read low 1.01 | locus YER111C, strain swi4, active compounds read low 0.989 | locus YER155C, strain BEM2 (second series), active compounds read low 0.952 | locus YER155C, strain BEM2, active compounds read low 1.01 | locus YER167W, strain BCK2, active compounds read low 0.997 | locus YFR010W, strain ubp6, active compounds read low 0.994 | locus YGL078C, strain dbp3, active compounds read low 1 | locus YGL086W, strain mad1, active compounds read low 0.985 | locus YGL167C, strain pmr1, active compounds read low 0.993 | locus YGL173C, strain kem1, active compounds read low 0.99 | locus YGL227W, strain vid30, active compounds read low 0.99 | locus YGL240W, strain doc1, active compounds read low 0.978 | locus YGL248W, strain PDE1, active compounds read low 1 | locus YGL253W, strain hxk2, active compounds read low 0.995 | locus YGR078C, strain PAC10, active compounds read low 1.02 and 1 | locus YGR135W, strain pre9, active compounds read low 0.997 | locus YGR229C, strain SMI1, active compounds read low 0.982 | locus YGR252W, strain gcn5, active compounds read low 0.918 | locus YHR013C, strain ard1, active compounds read low 0.996 | locus YHR027C, strain rpn1, active compounds read low 0.997 | locus YHR030C, strain SLT2, active compounds read low 1 and 1.05 | locus YHR079C, strain IRE1 (second series), active compounds read low 1.02 | locus YHR079C, strain IRE1, active compounds read low 1.05 | locus YHR094C, strain hxt1, active compounds read low 1.01 | locus YHR129C, strain ARP1, active compounds read low 1.02 | locus YHR142W, strain chs7, active compounds read low 1.01 | locus YHR200W, strain rpn10, active compounds read low 1.01 | locus YIL066C, strain RNR3, active compounds read low 1.02 | locus YIL073C, strain SPO22, active compounds read low 1.02 | locus YIL125W, strain kgd1, active compounds read low 0.996 | locus YIR030C, strain dcg1, active compounds read low 1.01 | locus YJL092W, strain hpr5, active compounds read low 1 | locus YJL095W, strain BCK1 (second series), active compounds read low 0.989 | locus YJL095W, strain BCK1, active compounds read low 1.04 and 1.06 | locus YJL115W, strain asf1, active compounds read low 0.988 | locus YJL129C, strain trk1, active compounds read low 0.986 | locus YJL134W, strain LCB3, active compounds read low 1 | locus YJL154C, strain vps35, active compounds read low 0.993 | locus YJL164C, strain tpk1, active compounds read low 1.01 | locus YJL166W, strain qcr8, active compounds read low 0.989 | locus YJL168C, strain set2, active compounds read low 1.01 | locus YJL187C, strain SWE1 (second series), active compounds read low 1.03 | locus YJL187C, strain SWE1, active compounds read low 0.993 | locus YJR043C, strain POL32, active compounds read low 1.03 | locus YJR066W, strain TOR1, active compounds read low 0.918 | locus YJR075W, strain HOC1, active compounds read low 1.01
